The source of these data is PubChem BioAssay AID504332 (National Center for Advancing Translational Sciences (NCATS), 2011).

In all, about 350,000 compounds went through this assay and about 31,000 (8.9%) were called active. About 15% were inconclusive and are not listed. The full list was thinned out, with actives kept by preference. Values without a mark were called inactive. Calls come from the whole dose curve; as a rule, active = well fitted inhibition curve with a large enough effect; inconclusive = small, poorly fitted or top-dose-only effect; inactive = no such curve, though single readings can be large or run the other way.
% is set by controls: 0 for no effect and ±100 for the full control effect; potency is the fitted concentration of half-maximal effect.

Sequence of Histone-lysine N-methyltransferase EHMT2 (Homo sapiens) (Q96KQ7 913-1193 limits assumed): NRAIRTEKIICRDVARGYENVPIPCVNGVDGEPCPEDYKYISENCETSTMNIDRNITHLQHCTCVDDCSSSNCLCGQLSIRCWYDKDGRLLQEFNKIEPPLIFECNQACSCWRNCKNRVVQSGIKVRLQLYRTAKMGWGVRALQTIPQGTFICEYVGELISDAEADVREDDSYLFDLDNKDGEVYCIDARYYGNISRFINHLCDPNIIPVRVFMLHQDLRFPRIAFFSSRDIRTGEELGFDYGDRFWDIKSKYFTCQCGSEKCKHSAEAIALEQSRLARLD

In this experiment the target is Histone-lysine N-methyltransferase EHMT2 (Homo sapiens) (UniProt Q96KQ7). As to the kind of experiment: qHTS Assay for Inhibitors of Histone Lysine Methyltransferase G9a. Note: nearly all actives have a fitted effect of over 75% in size. The note with it: G9a H3K9 monomethylation, AlphaScreen, 2 h; series mostly up to 59 µM; activity, negative = inhibition: at the top concentration. Put shortly:
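Enzyme 20 nM + cpd, 15 min RT; add b-H3K9 pep 500 nM / SAM 20 uM; 2 h RT; anti-H3K9me1 Ab 0.5 ug/mL + SA donor / anti-rabbit acceptor beads 20 ug/mL each, 10 min; AlphaScreen read.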
Background: Quantitative high-throughput screening tests each substance at several concentrations.
With `COc1ccc(-n2c(SCC(N)=O)nc3c(oc4ccccc43)c2=O)cc1`, the “activity, negative = inhibition” value was -2.44%. Still for that read-out and setting: with `O=C(Nc1nc2ccccc2s1)c1ccc2c(c1)OCO2` the figure was 11.3%; with `CCOc1cc(-c2cc(-c3ccc(NC(C)=O)cc3)nc(N)c2C#N)ccc1O`, 11.7%. Still for that read-out and setting: with `O=C(CCC(=O)c1cccs1)NC1CCCCCC1` the figure was -16.9% [at 102 µM].

Take `O=C(CSc1nc(=O)n(Cc2cccnc2)c2c1CCC2)Nc1ccc(F)cc1F`: the “activity, negative = inhibition” value was 11.7%. Same read-out and setting: with `Cc1ccccc1C(=O)NCCN=C1NS(=O)(=O)c2ccccc21` the figure was -41.3% [at 102 µM]. In the case of `CC(C)c1ccc(N(C(=O)c2ccco2)C(C(=O)NC2CCCC2)c2cccnc2)cc1` (stereo not given), the activity, negative = inhibition is 20.6% [at 102 µM]. On the same count and under the same terms, then `CCOc1ccc(NC(=O)CN(C)C(=O)CCSc2ccc(F)cc2)cc1OCC`, with 21% [at 12.7 µM]; and `CCc1cccc(CC)c1NC(=O)Cn1c(=O)c(-c2cc(C)ccc2NC(C)=O)nc2ccccc21`, with -7.86%. Take `CC(NC(=O)c1ccc(S(=O)(=O)Nc2ccccc2)cc1)c1ccc(S(N)(=O)=O)cc1` (stereo not given): the “activity, negative = inhibition” value is -4.66%. Turning to `CCCCN(C(=O)CCNC(=O)NC12CC3CC(CC(C3)C1)C2)c1c(N)n(CCCC)c(=O)[nH]c1=O`, the activity, negative = inhibition was -3.13% [at 0.501 µM].

On to `COc1ccc(-c2csc3ncnc(N4CCN(S(=O)(=O)c5cccc(F)c5)CC4)c23)cc1`, for which the “activity, negative = inhibition” value was -11.1% [at 2.33 µM]. Still for that read-out and setting: then `CCN(C(=O)COC(=O)C1CCN(S(=O)(=O)c2ccc(C)c(C)c2)CC1)C1CCS(=O)(=O)C1` (stereo not given), with 7.98% [at 2.33 µM]. On the same count and under the same terms, with `Cc1ccc(F)cc1NC(=O)c1cccc(N(C)C)c1` the figure was 13.5%; with `CCOC(=O)N1CCN(Cc2nc(Cc3cccc(C(F)(F)F)c3)no2)CC1`, 0.109% [at 102 µM]; with `CCOC(=O)C1=C(C)NC(=O)NC1c1ccccc1` (stereo not given), -1.24% [at 102 µM]. For the compound `COc1ccc(-c2cn3ccc(C)cc3n2)cc1`, the “activity, negative = inhibition” value is -10% [at 102 µM]. Turning to `CC1(C)Cc2ccccc2-c2[nH]c(=S)[nH]c(=O)c21`, the Potency is 10 µM (active). With `CC1CCCCC1NC(=O)CSc1nnc(-c2ccncc2)n1CCCN(C)C` (stereo not given), the Potency was 3.98 µM (active). Take `C#CCOCCOCCOCCNc1nc(N2CCN(C(=O)[C@H](C(C)C)n3cc(CCO)nn3)CC2)nc(N2CCN(C(=O)[C@H]([C@@H](C)CC)n3cc(CCCN=C(N)N)nn3)CC2)n1`: the Potency is 39.8 µM (active).

Regarding `COCCCn1c(SCC(=O)Nc2oc(C)c3c(C)n[nH]c(=O)c23)nc2sc3c(c2c1=O)CCC3`, the Potency was 6.31 µM (active). For `O=C(Nc1cccnc1)c1cc(Cl)ccc1Cl`, the “activity, negative = inhibition” value was 5.34% [at 102 µM]. As to `COc1cc(OC)nc(N/N=C(\c2ccccc2)c2ccncc2)n1`, the Potency was 12.6 µM (active). Take `CCOC(=O)N1CCC(NC(=O)c2cnn(-c3cccc(C)c3)c2C2CCN(C(=O)OC(C)(C)C)CC2)CC1`: the “activity, negative = inhibition” value is -20.7%. On to `Cc1[nH]c2ccccc2c1/C=N\NC(=O)Cn1nnc(-c2ccccc2)n1`, for which the “activity, negative = inhibition” value was 20.7%.

Take `S=c1[nH]nc(-c2ccncc2)n1/N=C/c1ccccc1Cl`: the Potency is 1.41 µM (active). With `N#C/C(=C/c1ccc(N2CCOCC2)o1)C(=O)N1CCOCC1`, the Potency was 7.94 µM (active).

In the case of `Cc1ccc(C2=CSC3=NS(=O)(=O)CCN23)cc1C`, the “activity, negative = inhibition” value is -0.694%. Consider `Cc1ccc(CNC(=O)c2cc(-c3ccccc3C)n(CC3CC(c4cccc([N+](=O)[O-])c4)=NO3)n2)cc1` (stereo not given), for which the “activity, negative = inhibition” value is -36.4% [at 2.33 µM]. As to `CCCc1ccc(C(=O)COC(=O)CN2C(=O)NC3(CCCCC3C)C2=O)cc1` (stereo not given), the “activity, negative = inhibition” value is -4.43% [at 12.7 µM].

As for `CN(CC(=O)Nc1ccc(OC(F)(F)F)cc1)C(=O)C1CCC1`, the activity, negative = inhibition was -37% [at 12.7 µM]. Still for that read-out and setting: then `Cc1cccn2c(=O)c(C=O)c(Nc3ccc(S(N)(=O)=O)cc3)nc12`, with -13.3% [at 102 µM]; and `CCOC(=O)c1c(NC(=O)CN2C(=O)NC3(CCC(C)CC3)C2=O)sc(C)c1CC` (stereo not given), with -0.128%; and `CCOc1ccc(N=Cc2c(O)n(-c3cccc(C)n3)c(=O)c3ccccc23)cc1`, with 5.98% [at 102 µM].

For the compound `O=S(=O)(NCCc1nnc2ccc(SCc3ccc(Cl)cc3Cl)nn12)c1ccccc1`, the “activity, negative = inhibition” value was -4.22%. For the compound `COCCNC(=S)N/N=C/c1c(C)[nH]c2ccccc12`, the “activity, negative = inhibition” value is -8.34%. The same measure, in the same setting: with `Cc1n[nH]c(=O)n1-c1ccc(Oc2ccccc2)cc1` the figure was 106%. Consider `O=C(NCCc1ccc(Cl)cc1)c1ccc2c(c1)N(Cc1ccc(F)cc1)C(=O)CS2`, for which the “activity, negative = inhibition” value was 4.55%. Same read-out and setting: then `Clc1ccc(-n2nnnc2CN2CCCCC2)cc1Cl`, with 15.7%; and `Cc1ccc(N2C(=O)CC(N3CCSCC3)C2=O)c(C)c1` (stereo not given), with -5.6% [at 102 µM]. The same measure, in the same setting: with `COc1ccccc1C(=O)NCC(=O)OCC(=O)Nc1nnc(-c2ccccc2)o1` the figure was 17.3% [at 12.7 µM].

Regarding `CCS(=O)(=O)Nc1ccc(C(=O)NCCSc2ccccc2)cc1`, the Potency is 79.4 µM (active).

Regarding `CC(=O)N1CCCc2cc(S(=O)(=O)Nc3ccc(Cl)cc3F)ccc21`, the “activity, negative = inhibition” value is 3.87%. As for `O=C(COC(=O)c1cc2c(s1)CCCC2)NCc1ccccc1Cl`, the activity, negative = inhibition is 7.22% [at 102 µM]. As to `CCCn1c(C)cc(/C=C(\C#N)C(=O)OCC(=O)N(C)c2c(N)n(Cc3ccccc3)c(=O)[nH]c2=O)c1C`, the “activity, negative = inhibition” value is -50.7% [at 102 µM].

For `Cc1ccc(S(=O)(=O)C(C#N)c2nc3ccccc3nc2N2CCCC2)cc1C` (stereo not given), the Potency is 2.82 µM (active). Consider `COc1cc(C2C(C(=O)c3ccco3)=C(O)C(=O)N2c2cc(C)on2)ccc1OCc1ccccc1` (stereo not given), for which the “activity, negative = inhibition” value was -10.4% [at 102 µM]. Same read-out and setting: then `O=C(CSc1n[nH]c(-c2cccnc2)n1)Nc1ccc(Cl)cc1`, with 27.2% [at 102 µM]. For `COc1ccc(-c2cn(-c3ccc(C)cc3)c(=O)n2CC(=O)Nc2ccc(OC)c(OC)c2)cc1`, the “activity, negative = inhibition” value is -42.8%. With `O=C(NCCCNCc1ccccc1)c1ccc(/C=N/O)nc1`, the Potency is 14.1 µM (active).
